NIH3T3 tox: Cytotoxic Profiling in NIH 3T3 Cell Line of Diverse Libraries Using Quantitative High-Throughput Screening; AID 1345082, 2018; NIH 3T3 viability, CellTiter-Glo ATP luminescence, 48-72 h; 94,000 tested, 4.3% active; Potency, µM (series often up to 96.7 µM), actives largely listed as inhibitors; further: nearly all actives have a fitted effect of over 55% in size
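NIH 3T3 cells at 400 cells/well received 23 nL of compound by pintool and were incubated 48 or 72 h at 37 °C. Viability was read as ATP-coupled CellTiter-Glo luminescence.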
Luciferase inh: Firefly luciferase inhibition profiling of diverse chemical library using quantitative high-throughput screening; Luciferin 4-monooxygenase (Photinus pyralis), P08659; purified P. pyralis luciferase, luminescence, biochemical; Potency, µM (doses to about 115 µM), actives largely listed as inhibitors; 76,000 tested, 2.5% active; further: nearly all actives have a fitted effect of over 65% in size
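Luminescence read by CCD imager after adding enzyme (10nM final) to wells holding compound, titrated in qHTS. Substrates 10uM each D-luciferin and ATP; buffer 50mM Tris acetate pH 7.5, 10mM Mg acetate, Tween-20, BSA.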
HEK293 tox: Cytotoxic Profiling in HEK 293 Cell Line of Diverse Libraries Using Quantitative High-Throughput Screening | HEK 293 viability, ATP luminescence (CellTiter-Glo), 48-72 h | Potency, µM (top dose mostly 115 µM), hits mostly inhibitors | 94,000 tested, 6.6% active; further: nearly all actives have a fitted effect of over 60% in size
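HEK 293 cells seeded at 250 cells/well were exposed to compound for 48 or 72 hr at 37 degree Celsius. Viability taken as ATP content by CellTiter-Glo luminescence.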
GPT2 inh: Primary qHTS assay for inhibitors of Glutamate pyruvate transaminase 2 (GPT2). 100,000 tested, 0.25% active. Alanine aminotransferase 2 (Homo sapiens), Q8TD30. Potency, µM (top dose mostly 57.7 µM), hits mostly inhibitors. Recombinant GPT2, coupled pyruvate oxidase/HRP Amplex Red fluorescence. AID 1671188, 2021; further: nearly all actives have a fitted effect of over 60% in size
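Inhibition is scored from Amplex Red fluorescence generated when pyruvate oxidase and HRP act on pyruvate released by GPT2. Reactions contain 10ng/uL enzyme, 250uM a-KG and 2mM L-alanine and run 30 min at room temperature.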
hNpr1 antagonist: Natriuretic polypeptide receptor (hNpr1) antagonism - Primary qHTS; HEK293 hNpr1 GloSensor cGMP, ANP-stimulated luminescence; Potency, µM (series often up to 46.3 µM), usual class: inhibitors; AID 1347048, 2019; 76,000 tested, 1.6% active; calls by dose curve; further: nearly all actives have a fitted effect of over 60% in size
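HEK293 cells stably expressing human Npr1 and cGMP GloSensor pGS-40F, loaded 2 h with 2% GloSensor reagent, given compound 30 min at room temperature. Luminescence read before and 20 min after 0.1 nM hNppA.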
Npr1 antag conf: Natriuretic polypeptide receptor (hNpr1) antagonism - Confirmation; Potency, µM (titrated, usually from 57.6 µM), usual class: inhibitors; 1,400 tested, 76% active; shares compounds with hNpr1 antagonist; HEK293 hNpr1 cGMP GloSensor luminescence, ANP-stimulated; calls by dose curve; further: nearly all actives have a fitted effect of over 70% in size
Npr2 selectivity: Natriuretic polypeptide receptor (hNpr2) antagonism - Subtype selectivity assay. shares compounds with hNpr1 antagonist. HEK293 hNpr2 GloSensor cGMP luminescence, CNP-stimulated. Potency, µM (doses to about 57.6 µM), hits mostly inhibitors. 1,400 tested, 67% active; calls by dose curve; further: nearly all actives have a fitted effect of over 70% in size
Target sequence (P20594 whole entry, looked up): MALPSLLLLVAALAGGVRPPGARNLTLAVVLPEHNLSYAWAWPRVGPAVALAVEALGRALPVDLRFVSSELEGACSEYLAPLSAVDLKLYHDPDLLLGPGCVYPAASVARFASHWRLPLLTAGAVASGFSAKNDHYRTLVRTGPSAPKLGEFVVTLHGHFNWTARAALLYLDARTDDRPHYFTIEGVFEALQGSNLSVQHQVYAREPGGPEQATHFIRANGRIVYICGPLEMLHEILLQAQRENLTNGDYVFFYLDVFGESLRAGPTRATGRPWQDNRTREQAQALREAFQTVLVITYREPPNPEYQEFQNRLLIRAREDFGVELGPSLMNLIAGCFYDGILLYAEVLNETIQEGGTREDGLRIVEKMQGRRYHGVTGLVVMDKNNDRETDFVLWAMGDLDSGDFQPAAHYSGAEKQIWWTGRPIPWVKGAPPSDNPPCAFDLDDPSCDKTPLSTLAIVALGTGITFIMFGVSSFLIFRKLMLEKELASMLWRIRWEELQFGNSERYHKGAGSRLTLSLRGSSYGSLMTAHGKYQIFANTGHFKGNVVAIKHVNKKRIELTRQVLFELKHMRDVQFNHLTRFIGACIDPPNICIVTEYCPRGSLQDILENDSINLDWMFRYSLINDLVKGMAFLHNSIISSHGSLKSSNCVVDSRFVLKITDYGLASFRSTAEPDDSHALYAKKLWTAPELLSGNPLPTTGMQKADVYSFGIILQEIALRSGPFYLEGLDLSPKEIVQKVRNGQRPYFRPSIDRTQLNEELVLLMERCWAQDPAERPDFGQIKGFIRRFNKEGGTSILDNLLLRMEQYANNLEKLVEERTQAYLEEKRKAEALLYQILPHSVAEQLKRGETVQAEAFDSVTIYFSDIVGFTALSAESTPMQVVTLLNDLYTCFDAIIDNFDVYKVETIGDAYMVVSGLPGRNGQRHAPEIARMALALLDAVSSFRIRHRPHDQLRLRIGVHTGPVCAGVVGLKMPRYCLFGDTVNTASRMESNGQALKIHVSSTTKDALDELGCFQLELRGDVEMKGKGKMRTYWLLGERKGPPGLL
FLuc counter: Natriuretic polypeptide receptor (hNpr1) antagonism - Confirmation firefly luciferase (FLuc) inhibition counterscreen; shares compounds with hNpr1 antagonist; purified FLuc enzyme, luminescence, Km substrate; Potency, µM (doses to about 57.6 µM), most hits filed as inhibitors; 1,400 tested, 0.7% active; AID 1347047, 2019
GloSensor ctrl: Natriuretic polypeptide receptor (hNpr1) antagonism - Counterscreen GloSensor control cell line; shares compounds with hNpr1 antagonist; HEK293 GloSensor cGMP, SNP-stimulated, luminescence; Potency, µM (doses to about 57.6 µM), usual class: inhibitors; 1,400 tested, 69% active; AID 1347051, 2019; calls by dose curve; further: nearly all actives have a fitted effect of over 70% in size
Numbers stand for hits; i = inactive; ? = inconclusive; nt = no result shown; ! = not confirmed by another sample; [ ] = remark or other dose. Most compounds without a hit are left out; they make up all but 10% or so of the library. Unless noted, the call rests on the fitted dose curve; in most records, active means well fitted curve in the direction sought with a large enough effect; inconclusive means small, poorly fitted or top-dose-only effect, or another doubt; inactive means no such curve, though single readings can be large; an effect the other way counts as inactive or inconclusive.

SMILES | NIH3T3 tox | Luciferase inh | HEK293 tox | GPT2 inh | hNpr1 antagonist | Npr1 antag conf | Npr2 selectivity | FLuc counter | GloSensor ctrl
COc1ccccc1-c1ccc(CN2CCCC(c3nc4ccc(C)cc4c(=O)[nH]3)C2)cc1 (stereo unspecified) | 28µM! | i | 18µM | i | ? | ? | ? | i | ?
O=C(COc1ccc(F)cc1)N1CCC(Oc2ccc(-c3noc(C4CC4)n3)cc2)C1 (stereo unspecified) | ? | i | ? | i | 11µM | ? | ? | i | 31µM
CCCn1ccc2oc(C)c(C(=O)NCc3ccccc3Br)c2c1=O | ? | i | ? | i | i | nt | nt | nt | nt
CCOc1ccc(CC(=O)N2CCC(Cc3nc(-c4ccc(F)cc4)no3)CC2)cc1 | ? | i | ? | i | 6.3µM | 5.4µM | 6.1µM | i | 4.8µM
O=C(Nc1ccc(-c2cccc(F)c2)cc1)C1CCCN1Cc1cnc[nH]1 (stereo unspecified) | ? | ? | i | i | i | nt | nt | nt | nt
N[C@H](Cc1ccccc1)C(=O)N1CCC2(CC1)Nc1ccccc1NC2=O | i | i | i | i[11.5 µM] | i | nt | nt | nt | nt
COc1ccc(F)cc1Nc1cnc2ccc(N(C)Cc3cccnc3)nn12 | ? | i | 35.5µM | ? | 7.94µM | 25µM | 25µM | i | 17.7µM
Cc1cc2c(-c3ccccc3)nc(-c3c(C)noc3C)cc2[nH]1 | ? | i | ? | ? | i | nt | nt | nt | nt
CCOc1ccccc1C(=O)N1CCc2[nH]nc(-c3ccc(F)c(F)c3)c2C1 | ? | i | ? | ? | ? | ? | ? | i | ?
CSCCCN1CC(Oc2cccc(C(=O)N3CCCC3)c2)C1 | i | i | i | i | i | nt | nt | nt | nt
COc1cccc(CC(=O)N2CCCn3nc(C)c(-c4ccccc4Oc4ccccc4)c32)c1 | ? | i | 45µM | ? | ? | ? | 19µM | i | i
C[S+](=O)([O-])NC1CCN(Cc2cccc(-c3cccs3)c2)CC1 | ? | nt | ? | i | nt | nt | nt | nt | nt
O=C(NCCc1ccccn1)c1cc2n(n1)CC(c1ccc(Br)cc1)OC2 (stereo unspecified) | ? | i | ? | i | 11.2µM | 21.7µM | 24.3µM | i | 24.3µM
COc1ccc2nc3n(c2c1)[C@@H](CNCc1ccc(C(F)(F)F)cc1)COC3 | ? | i | ? | ? | 35µM | 31µM | 35µM | i | 28µM
COc1ccc(CC(=O)N2CCC(Cc3nc(-c4ccc(F)cc4)no3)CC2)cc1OC | ? | i | ? | i | 7.1µM | 3.1µM | 9.7µM | i | 6.1µM
CS(=O)(=O)N1CCCC(C(=O)NC2CCCC2)CCNC(=O)CC1 (stereo unspecified) | i | i | i | i | i | nt | nt | nt | nt
O=C1NN=C(c2cccnc2)C12CCN([S+](=O)([O-])c1cccc(C(F)(F)F)c1)CC2 | ? | i | ? | ? | ? | 22µM | 22µM | i | 24µM
C#CCNC(=O)C1CCCN(Cc2cccc(-c3ccccc3OC)c2)C1 (stereo unspecified) | ? | nt | ? | i | nt | nt | nt | nt | nt
COc1ccc(C2Cn3nnc(C(=O)N4CCN(C(=O)Cc5ccccc5C)CC4)c3CO2)cc1 (stereo unspecified) | i | i | ? | i | ? | 21.7µM | 21.7µM | i | 24.3µM

Bioassay records deposited in PubChem by National Center for Advancing Translational Sciences (NCATS).
